# Reference: PubChem BioAssay AID624413 (The Scripps Research Institute Molecular Screening Center, 2012)
# The whole screen tested about 1,400 compounds, of which about 160 (11%) were called active. Rule as the data show it: active = inhibition above about 15%; inactive = the rest. Only a sample is shown.
# Test: Jurkat T cell cytotoxicity, cytotoxicity control for T. brucei MetRS inhibitor project, luminescence, high throughput (AID 624413);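 also: 0% = vehicle and 100% = reference inhibitor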
# Settings: Jurkat cells viability, ATP luminescence; at 8.3 µM; stronger effect = higher value
row,SMILES,inhibition
1,O=C(Nc1ccc(S(=O)(=O)Nc2ncccn2)cc1)c1cncc(Br)c1,-8.56% (inactive)
2,OC(c1cc(Cl)cc(Cl)c1)c1ncc(-c2ccccc2C(F)(F)F)[nH]1 (stereo unspecified),6.67% (inactive)
3,Cc1ccc(NC(=O)C(C)c2cccc(C(=O)c3ccccc3)c2)cc1 (stereo unspecified),1.82% (inactive)
4,Cc1ccc(N2C(=O)CC(NCc3ccc4c(c3)OCO4)C2=O)cc1Cl (stereo unspecified),-6.39% (inactive)
5,O=C(NCC(O)c1nc2ccccc2[nH]1)c1ccc(Br)cc1 (stereo unspecified),1.16% (inactive)
6,CCN(CC)C(=O)C(=O)c1cn(CC(=O)NCc2ccc3c(c2)OCO3)c2ccccc12,2.71% (inactive)
7,Clc1ccccc1SCc1nc2ccccc2[nH]1,7.62% (inactive)
8,O=C(Cn1c2[n+](c3ccc(C(F)(F)F)cc31)CCCCC2)Nc1c(F)cccc1F,7.63% (inactive)
9,O=C(CSCC(=O)Nc1cccc([N+](=O)[O-])c1)Nc1ccccc1,-0.93% (inactive)
10,Cc1cc(C)cc(NC(=O)N(C)Cc2ccccc2)c1,-0.98% (inactive)
11,COc1ccc(NC(=O)C(NC(C)=O)C(=O)NCc2ccccc2Cl)cc1 (stereo unspecified),3.32% (inactive)
12,COC(=O)CN1C(=S)N(c2ccccc2)C(=O)C1CC(=O)Nc1ccc(Cl)cc1 (stereo unspecified),-3.1% (inactive)
13,NC1=NC(=O)S/C1=C\c1ccc(O)cc1,7% (inactive)
14,Cc1ccc(-c2cnc(C(O)c3cc(Cl)cc(Cl)c3)[nH]2)cc1 (stereo unspecified),4.06% (inactive)
15,CC(=O)c1ccc(NC(=O)c2ccc(-n3cncn3)c([N+](=O)[O-])c2)cc1,2.58% (inactive)
16,O=C(NNC(=O)c1ccc(-n2cncn2)c([N+](=O)[O-])c1)c1ccccc1,5.48% (inactive)
17,O=C(/C(=N\O)n1cncn1)c1ccc(Br)cc1Br,-3.9% (inactive)
18,O=C(CSc1nc2ccccc2[nH]1)N/N=C/C=C\c1ccccc1[N+](=O)[O-],0.15% (inactive)
19,Cc1ccc(O)c(CNc2nc3ccccc3[nH]2)c1,24.5% (active)
20,COc1ccc(OCC(O)CNC(=O)Nc2ccc(Cl)cc2)cc1 (stereo unspecified),-6% (inactive)
21,Oc1[nH]c2ccc(Br)cc2c1N=Nc1nn[nH]n1,-3.84% (inactive)

row,SMILES,inhibition
1,c1ccc2cc3c(NCCN4CCOCC4)ccnc3cc2c1,22.4% (active)
2,Cc1ccc(S(=O)(=O)N(C)C)cc1NC(=O)c1ccc(-n2cncn2)c([N+](=O)[O-])c1,-2.08% (inactive)
3,CCCCCn1nnnc1-c1nc2cc3ccccc3cc2[nH]c1=O,55.2% (active)
4,COC(=O)/C(=C\Nc1ccccc1)NC(=O)c1ccc(Cl)cc1Cl,11.3% (inactive)
5,CC(C)OCCCNc1ncnc2c1[nH]c1ccc(F)cc12,47.3% (active)
6,CN(C(=O)CSc1nnc(Nc2ccccc2)s1)C1CCS(=O)(=O)C1 (stereo unspecified),3.56% (inactive)
7,O=C(CC(=O)Nc1ccc(Cl)c(Cl)c1)N/N=C/c1ccc(O)cc1,3.68% (inactive)
8,O=C(OCc1nc2ccccc2[nH]1)C1CCCCC1,-2.05% (inactive)
9,O=C(NCc1cccc(CNC(=O)Nc2cccc(O)c2)c1)Nc1cccc(O)c1,13.5% (inactive)
10,O=C(O)CCn1c(O)c(C=C2N=c3ccccc3=N2)sc1=S,0.39% (inactive)
11,O=C(NCCN1CCOCC1)c1ccccc1N1C(=O)[C@@H]2Cc3c([nH]c4ccccc34)C(c3cccc(Cl)c3)N2C1=O (stereo partly specified),-0.67% (inactive)
12,Cc1ccc(S(=O)(=O)c2c[nH]c3ccc(Cl)cc3c2=O)cc1,5.58% (inactive)
13,CN(C(=O)CSc1nnc(-c2c[nH]c3ccccc23)o1)C1CCS(=O)(=O)C1 (stereo unspecified),-7.37% (inactive)
14,O=C(O)c1ccc(NS(=O)(=O)c2ccc3c(c2)C(=O)c2cc(S(=O)(=O)Nc4ccc(C(=O)O)cc4)ccc2-3)cc1,-0.7% (inactive)
15,O=C1CCCN1CCCNc1ncnc2c1[nH]c1ccccc12,-1.7% (inactive)
16,COc1ccc(-c2[nH]ncc2/C=N/NC(=O)c2cc(Br)ccc2O)c(OC)c1,2% (inactive)
17,O=C(Nc1ccc(Cl)cc1)N1CCc2[nH]c3ccccc3c2C1,1.46% (inactive)
18,c1ccc(CN=C2Nc3ccccc3CS2)nc1,0.23% (inactive)
19,NS(=O)(=O)c1ccc(CCNC(=O)Nc2ccc(Cl)cc2)cc1,3.2% (inactive)
20,CCCCN1C[C@H](c2ccc(Br)cc2)[C@@H](CC(=O)Nc2ccc(Br)cc2)C1=O,7.69% (inactive)
